Tests used:
Assay in all cases: PBM binding z-score (relative to random genomic background probes); higher = stronger binding; sequences stand for … in GC…GCGATTGACAGCGTAGAATGAAGG
[1] = system: PPARg:RXRa DBDmut IVT, anti-RXR (DBD mutation: RXRa K156A/R161A, NR concentration 270 nM, RXRa partner concentration 90 nM)
Procedure, shortened: (§1)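 Ligand-free nuclear receptor dimers were bound for 1 h to custom Agilent 4×180K protein-binding microarrays. Detection used antibodies against each partner (one per run). Binding z-scores rest on regression-normalized fluorescence, with random background probes as the reference.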

[2] = system: PPARg:RXRa IVT, anti-PPARg (NR concentration 270 nM, RXRa partner concentration 90 nM)
Procedure, shortened: as §1

[3] = system: PPARg DBDmut:RXRa IVT, anti-PPARg (DBD mutation: PPARg1 K132A/R137A, NR concentration 270 nM, RXRa partner concentration 90 nM)
Procedure, shortened: as §1

[4] = system: PPARg DBDmut IVT, anti-PPARg (DBD mutation: PPARg1 K132A/R137A, NR concentration 270 nM)
Procedure, shortened: as §1

[5] = system: PPARg homodimer (NR concentration 180 nM)
Procedure, shortened: as §1

[6] = system: PXR:RXRa (NR concentration 270 nM, RXRa partner concentration 90 nM)
Procedure, shortened: as §1

[7] = system: PXR homodimer (NR concentration 270 nM)
Procedure, shortened: as §1

[8] = system: RARa:RXR (NR concentration 270 nM, RXRa partner concentration 90 nM)
Procedure, shortened: as §1

[9] = system: RARa homodimer (NR concentration 270 nM)
Procedure, shortened: as §1

[10] = system: RARb:RXRa (NR concentration 270 nM, RXRa partner concentration 90 nM)
Procedure, shortened: as §1

[11] = system: RARb homodimer (NR concentration 270 nM)
Procedure, shortened: as §1

[12] = system: RARg:RXRa (NR concentration 270 nM, RXRa partner concentration 90 nM)
Procedure, shortened: as §1

[13] = system: RARg homodimer (NR concentration 270 nM)
Procedure, shortened: as §1

[14] = system: RXRa DBDmut IVT, anti-RXR (DBD mutation: RXRa K156A/R161A, NR concentration 90 nM)
Procedure, shortened: as §1

[15] = system: RXRa homodimer (NR concentration 180 nM)
Procedure, shortened: as §1

[16] = system: THRa:RXRa (NR concentration 90 nM, RXRa partner concentration 90 nM)
Procedure, shortened: as §1

[17] = system: THRa homodimer (NR concentration 90 nM)
Procedure, shortened: as §1

[18] = system: VDR homodimer (NR concentration 270 nM)
Procedure, shortened: as §1

Sequence | PBM binding z-score [1] | PBM binding z-score [2] | PBM binding z-score [3] | PBM binding z-score [4] | PBM binding z-score [5] | PBM binding z-score [6] | PBM binding z-score [7] | PBM binding z-score [8] | PBM binding z-score [9] | PBM binding z-score [10] | PBM binding z-score [11] | PBM binding z-score [12] | PBM binding z-score [13] | PBM binding z-score [14] | PBM binding z-score [15] | PBM binding z-score [16] | PBM binding z-score [17] | PBM binding z-score [18]
CACGAAAGGTCGTGCTCAGGTGAGTATACCAAAC | 1.16 | 1.86 | 0.523 | 0.745 | 1.9 | 3.35 | 0.154 | 4.28 | -0.1 | 4.13 | 2.88 | 5.37 | 4.66 | 2.24 | 5.36 | 3.96 | 1.18 | 1.46
ATCGAAAGGTCGTGAGGGGAGTATACAGAAAGGC | 0.526 | 2.01 | 1.57 | 0.649 | 2.22 | 2.99 | 0.725 | 3.78 | 0.753 | 4.03 | 2.78 | 4.4 | 3.89 | 1.72 | 5.16 | 2.72 | 0.843 | 1.42
GATACAGGGTAAGCTAGAGGCCAGAGTATGGAAA | 0.227 | 0.424 | -0.118 | -0.173 | -0.435 | -0.38 | -0.17 | -0.0414 | -0.543 | 0.634 | 0.413 | 0.988 | 0.547 | -0.967 | 0.303 | 0.219 | -0.653 | -0.382
CCGTCTGGGGCAGAAAGGTTACCATACCATCCGG | 0.505 | 0.764 | -1.18 | -1.86 | 0.553 | 0.821 | -0.115 | 1.51 | -0.0366 | 1.54 | 2.03 | 1.36 | 0.979 | -0.795 | 1.37 | 0.782 | -0.335 | -0.377
CCTAGTCGGTCAAGGTCACACACGCTATAGGTAC | 4.58 | 5.27 | 0.742 | 0.895 | 3.81 | 4.4 | 1.97 | 4.9 | 2.62 | 4.51 | 4.9 | 5.15 | 5.64 | 2.13 | 4.64 | 4.26 | 4.28 | 3.91
CCTGCTAAGTCAATGGTCAGCTAAAGCAGCTCGC | 0.121 | -0.663 | -1.16 | -0.747 | -0.2 | -0.405 | -0.531 | -0.153 | -0.807 | 0.498 | 0.12 | -0.277 | -0.302 | 0.497 | -0.263 | -0.402 | -0.724 | -0.804
CAAACTAGGTCCCGAAAGGTCAAAGTCGAATGAC | 4.2 | 4.78 | 0.419 | 0.865 | 3.35 | 5.58 | 1.52 | 6.01 | 1.91 | 4.74 | 4.87 | 5.77 | 5.09 | 1.4 | 6.66 | 4.1 | 1.43 | 2.66
ATCGAAAGTTCGAAGGTGAGTATACCCACCCGAA | 0.0334 | 0.537 | 0.525 | 0.231 | 0.595 | 1.16 | -0.00599 | 1.67 | -0.2 | 2.07 | 0.995 | 1.82 | 1.51 | 1.94 | 2 | 0.601 | -0.388 | 1.07

Source: the supplement of paper PMC6555819
